Our source for the sensor-assay potency score (higher = more potent) values is the OligoGym collection.

Targets include EEF1B2; EHD3; EIF3M; ENAM; EPDR1; EPHX1; ETFB; ETS1; FAM162A; FAM178A; FAM203A; FAM194A; FAM22D.
Common to all, as to experiment: pooled miR-30 sensor sort-seq; sequence = guide strand
What all share (details): shRNA
Note: reference of the scale not given here.

In the case of TTGAATGCTTCTGACGCACTCC, the sensor-assay potency score (higher = more potent) with EEF1B2 was 0.113.
TAGAAGATCTCGTCGTACATGG: the sensor-assay potency score (higher = more potent) with EHD3 was -0.19.
On the same count and under the same terms, with TTTGTGGGCATCGAAGAGCAGA the figure was -1.26.
For the sequence AACATCATCAGCTCCAATCTGA, the sensor-assay potency score (higher = more potent) with EIF3M was determined as 0.0943.
The same measure, in the same setting: the same measure for TTAACAACTGCAGTCTCAGAGA: -0.725.
Take TTGAGCTTCCTCTTCGGGCTGA: the sensor-assay potency score (higher = more potent) with ENAM was found to be 1.2.
On to TATCACACTGTAGTTTATGGTA, for which the sensor-assay potency score (higher = more potent) with EPDR1 was -0.596.
On the same count and under the same terms, the same measure for TAGAGGAATAATTACTTCCTAT: -0.811.
For the sequence TCATGCTTCTGGGTCATCCAGC, the sensor-assay potency score (higher = more potent) with EPHX1 is -0.602.
In the assay with ETFB, TCCGTGACCACACCGGTCCTGT yielded a sensor-assay potency score (higher = more potent) of -1.31.
ACACTGATCACAGAGAGCTTGG had a sensor-assay potency score (higher = more potent) in the assay with ETFB of -0.751.
The same measure, in the same setting: the same measure for TCCACTTTCAACTTGTCCCCCT: -0.169.
For the sequence TTCTTTAGTGAAACCACTGAAA, in the assay with ETS1, the sensor-assay potency score (higher = more potent) is -0.218.
As to TTCTTGGCTTTCATGATGTTGG, the sensor-assay potency score (higher = more potent) with ETFB was -0.962.
In the assay with ETFB, TCAGCTGTCACCACAGCTGGCA gave a sensor-assay potency score (higher = more potent) of -0.558.
For the sequence TGAAAGTAGCTTTTAATGCTTG, the sensor-assay potency score (higher = more potent) with ETS1 was -0.0896.
Take TTCTCCTTCTCTGCCAGCTTGG: in the assay with ETFB, the sensor-assay potency score (higher = more potent) was -1.27.
In the case of TTCTGCAAGGTGTCTGTCTGGA, the sensor-assay potency score (higher = more potent) in the assay with ETS1 stood at 0.532.
Same read-out and setting: the same measure for TTGTTTGATAGCAAAGTAGTCA: -0.385.
Sequence TCGGTCTGCACCCATGGCCAGG gave a sensor-assay potency score (higher = more potent) in the assay with ETFB of -1.71.
The sequence TAGCAAAGTAGTCATTCTGCAA showed a sensor-assay potency score (higher = more potent) with ETS1 of -0.233.
Turning to TTGATCACCTCGATCTTCTTCT, in the assay with ETFB, the sensor-assay potency score (higher = more potent) amounted to 0.521.
On the same count and under the same terms, the same measure for TTGGGCAGCGTGGCGTAGCGGG: -1.13.
In turn, TTCTTGTTTGATAGCAAAGTAG had a sensor-assay potency score (higher = more potent) in the assay with ETS1 of -1.22.
In the assay with ETFB, AATCCAGCTGTCATCTGCCCTG displayed a sensor-assay potency score (higher = more potent) of -0.828.
ATAGCTAATGAAGTAATCCGAG displayed a sensor-assay potency score (higher = more potent) with ETS1 of -0.147.
Regarding TCTCCTTGAGCCGCACAGCCTC, the sensor-assay potency score (higher = more potent) in the assay with ETFB is -1.05.
The same measure, in the same setting: the same measure for TCCCGCTCCACTTTCAACTTGT: -0.247; for AAGAAATCCAGCTGTCATCTGC: 0.386.
In turn, TAACTTGATATGGTTTCACATC displayed a sensor-assay potency score (higher = more potent) with ETS1 of -1.41.
On the same count and under the same terms, the same measure for TTTTTGTCGTAATAGTAGCGTA: -0.88.
With TTCATGGAGTGCTTCACACCAT, in the assay with ETFB, the sensor-assay potency score (higher = more potent) was 0.145.
On to TAGCTAATGAAGTAATCCGAGG, for which the sensor-assay potency score (higher = more potent) in the assay with ETS1 is -1.48.
The same measure, in the same setting: the same measure for TTGATATGGTTTCACATCCTCT: -1.06; for TGAGACATCATTTCTTTGCTGC: 0.679; for TTTGATAGCAAAGTAGTCATTC: -0.303.
ACAGTCATCATCGATGGCCTGT gave a sensor-assay potency score (higher = more potent) with ETFB of -0.63.
The same measure, in the same setting: the same measure for TTCTTCTTGGCTTTCATGATGT: -0.521.
In the case of TCGTCTCCTGGCACTGTGCAGG, the sensor-assay potency score (higher = more potent) with ETFB is -1.37.
Sequence TTTCTTTGCTGCTTGGAGTTAA came in with a sensor-assay potency score (higher = more potent) with ETS1 of -0.637.
For TTGGCTTTCATGATGTTGGGCA, the sensor-assay potency score (higher = more potent) with ETFB came out at 0.503.
The same measure, in the same setting: with AAGCGTTCTGCTTCTGCTGGGG the figure was -0.0454; with TCTGGTTACAGTCATCATCGAT, -0.57.
Regarding ATCTGCACATTCCATATCCGGG, in the assay with ETS1, the sensor-assay potency score (higher = more potent) was -1.42.
Still for that read-out and setting: with TTTCACATCCTCTTTCTGCAGG the figure was -0.259.
For TTTCAACTTGTCCCCCTCCAGC, in the assay with ETFB, the sensor-assay potency score (higher = more potent) was -1.21.
On the same count and under the same terms, the same measure for ATCACCTCGATCTTCTTCTTCT: -0.543.
For TATCGTAGCTCTCTATGCTTTC, in the assay with ETS1, the sensor-assay potency score (higher = more potent) is -0.783.
In the case of TGGAGGTCAGGTCCACACCCAG, the sensor-assay potency score (higher = more potent) with ETFB was -1.98.
TAGTCCTCTGAGTCGAAGCTGT had a sensor-assay potency score (higher = more potent) with ETS1 of -0.809.
In the assay with ETFB, TCGATCTTCTTCTTCTTGGCTT came in with a sensor-assay potency score (higher = more potent) of -0.249.
Take TCATCTTCCTTTTTGAAGCGAC: in the assay with FAM162A, the sensor-assay potency score (higher = more potent) is -0.679.
In the assay with FAM162A, TCACATAACCTAAAACAGCTTC displayed a sensor-assay potency score (higher = more potent) of -0.389.
With TATACCATGATCTTCATGGTGC, the sensor-assay potency score (higher = more potent) with FAM178A was determined as 0.577.
The same measure, in the same setting: the same measure for TTTCTTTAGAAATTCCTTGTGC: 0.466.
The sequence TCCAACTGCTCCTGCTCCCTGC gave a sensor-assay potency score (higher = more potent) with FAM203A of -0.834.
Regarding TACAATGTCATCAATTATCTGT, the sensor-assay potency score (higher = more potent) with FAM194A was 0.418.
Sequence TAGCCGGGCGTGCACAGCGCGC had a sensor-assay potency score (higher = more potent) with FAM203A of -1.89.
For the sequence TTAGACAGCACCAGAGGGCCGC, the sensor-assay potency score (higher = more potent) in the assay with FAM22D was -0.28.
As to TCTCATAGACACTCCTGGGGTT, in the assay with FAM22D, the sensor-assay potency score (higher = more potent) is 0.0703.
